The entries come from a sample that favours hits as a whole.
Tb PGK inh – qHTS Assay to Find Inhibitors of Phosphoglycerate Kinase. PGK/GAPDH coupled, Kinase-Glo luminescence, 60 min. Potency, µM (doses to about 57.5 µM), inactives show top-dose activity change, negative = inhibition, usual class: inhibitors. 380,000 tested, 0.043% active. AID 602233, 2012; further: potency means the concentration at half of the fitted maximal effect; on the % scale 0 is the no-effect control and ±100 the full control effect; nearly all actives have a fitted effect of over 60% in size
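Recombinant glycosomal PGK reaction used 1,3-bisphosphoglycerate generated in-well by GAPDH (100nM final) in 100mM TEA pH 7.6, 5mM MgCl2, 0.01% Tween-20. After 60 minutes at room temperature, ATP was read by Kinase-Glo Plus luminescence end-point.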
Pin1 inhibitor – qHTS Assay to Find Inhibitors of Pin1; Potency, µM (doses to about 115 µM), for the others: at the highest dose activity, negative = inhibition, usual class: inhibitors; 390,000 tested, 0.009% active; Pin1 FP peptide displacement, HiFluor488, 10 min; Peptidyl-prolyl cis-trans isomerase NIMA-interacting 1 (Homo sapiens), Q13526; AID 504891, 2011; active means well fitted inhibition curve with a large enough effect in the polarisation, with a control signal flat, not every such curve was filed as active; inconclusive means small, poorly fitted or top-dose-only effect, or effect the other way, or a change in a side signal; inactive means no such curve, though single readings can be large or run the other way; the % refers to the polarisation; further: potency means the concentration at half of the fitted maximal effect; on the % scale 0 is the no-effect control and ±100 the full control effect
Tb PFK inh-1 – qHTS Assay to Find Inhibitors of T. brucei phosphofructokinase | T. brucei PFK, ADP-Glo luminescence | ATP-dependent 6-phosphofructokinase (Trypanosoma brucei brucei), O15648 | 330,000 tested, 0.17% active | Potency, µM (highest dose often 57.5 µM), without a hit: top-dose activity, negative = inhibition, most hits filed as inhibitors | AID 485367, 2010;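 further: potency means the concentration at half of the fitted maximal effect; 0% = uninhibited 1x PFK enzyme wells and -100% = no-enzyme wells; nearly all actives have a fitted effect of over 60% in size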
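Luminescent ADP detection (ADP-Glo, two-step: ATP depletion then ADP-to-ATP conversion for luciferase) reported PFK activity after 45 min room-temperature reaction of 1.25 nM enzyme with 0.5 mM F6P and 0.1 mM ATP at pH 8.0.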
PI4K2A block – qHTS for small molecular inhibitors of PI4K2A | Phosphatidylinositol 4-kinase type 2-alpha (Homo sapiens), Q9BTU6 | purified PI4K2A, ADP-Glo luminescence, 1 h; stronger effect = lower value | activity change, negative = inhibition, % at 76.9 µM | 420,000 tested, 0.13% active; in the data active means activity change below about -50%; inconclusive means mostly about -30% to -49%;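 further: -100% = wells without enzyme as full effect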
Target sequence (Q9BTU6 whole entry, looked up): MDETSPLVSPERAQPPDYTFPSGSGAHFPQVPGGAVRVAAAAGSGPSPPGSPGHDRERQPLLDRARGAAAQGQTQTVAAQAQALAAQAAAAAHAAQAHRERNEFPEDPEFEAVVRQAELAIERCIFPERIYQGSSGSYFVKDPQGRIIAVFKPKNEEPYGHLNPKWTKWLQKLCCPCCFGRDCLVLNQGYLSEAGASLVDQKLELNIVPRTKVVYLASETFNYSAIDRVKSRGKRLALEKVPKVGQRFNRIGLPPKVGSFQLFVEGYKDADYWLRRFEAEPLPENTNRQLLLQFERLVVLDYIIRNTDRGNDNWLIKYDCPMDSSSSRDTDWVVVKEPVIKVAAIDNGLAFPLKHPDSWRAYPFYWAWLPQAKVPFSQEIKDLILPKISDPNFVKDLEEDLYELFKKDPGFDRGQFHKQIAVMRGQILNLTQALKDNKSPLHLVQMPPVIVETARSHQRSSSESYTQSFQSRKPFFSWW
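ADP-Glo luminescence measured ADP generated by PI4K2A enzyme (4 ug/mL before mixing) with 1.2 mM PI substrate (pre-mix) and 300 microM ATP (pre-mix). Tris pH7.5 buffer with MgCl2, Triton X-100; 1 h reaction at ambient temperature.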
PI5P4Ka inh – qHTS for Inhibitors of phosphatidylinositol 5-phosphate 4-kinase (PI5P4K); PI5P4Kalpha enzyme, ADP-Glo luminescence, 60 min; stronger effect = lower value; 330,000 tested, 1.2% active; max response, %; Phosphatidylinositol 5-phosphate 4-kinase type-2 alpha (Homo sapiens), P48426; active means max response of -50% or lower; inconclusive means between -30% and -50%; inactive means -30% or higher; further: value at the top dose of about 77 µM; on the % scale 0 is the no-effect control and ±100 the full control effect
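qHTS, 1536-well: enzyme/substrate mix, compound by pin tool, 5 microM ATP final; RT 60 min; ADP-Glo reagents 1 (45 min) then 2 (30 min); luminescence.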
TbPFK ATP – Tb PFK orthogonal confirmatory assay using ATP depletion (Kinase-Glo Plus) as an alternative measure of Tb PFK activity: Hit Validation; shares compounds with Tb PFK inh-1; Tb PFK enzyme, ATP depletion, Kinase-Glo Plus luminescence; Potency, µM (highest dose often 57.5 µM), for inactives: at the top dose inhibition; 1,100 tested, 47% active; AID 504636, 2011; calls by dose curve; further: potency means the concentration at half of the fitted maximal effect; nearly all actives have a fitted effect of over 60% in size
Tb PFK inh-2 – Inhibitors of T. brucei phosphofructokinase: Hit Validation. shares compounds with Tb PFK inh-1. 1,100 tested, 41% active. Potency, µM (highest dose often 57.5 µM), inactives show top-dose activity change, negative = inhibition, most hits filed as inhibitors. purified T. brucei PFK, ADP-Glo luminescence, 45 min;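 further: potency means the concentration at half of the fitted maximal effect; plate controls were full PFK enzyme control for no effect and no enzyme control for full effect; nearly all actives have a fitted effect of over 60% in size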
* marks the source's active call; other numbers are inactive results; i = inactive; u = inconclusive; x = no result shown. Unless noted, the call rests on the fitted dose curve; in most records, active means well fitted curve in the direction sought with a large enough effect; inconclusive means small, poorly fitted or top-dose-only effect, or another doubt; inactive means no such curve, though single readings can be large; an effect the other way counts as inactive or inconclusive.

SMILES	Tb PGK inh	Pin1 inhibitor	Tb PFK inh-1	PI4K2A block	PI5P4Ka inh	TbPFK ATP	Tb PFK inh-2
NC(CP(=O)(O)O)C(=O)O (stereo unspecified)	x	x	x	4	x	x	x
COC(=O)c1cccc(-n2sc3ccccc3c2=O)c1	i	5%	6.7µM*	-12	-96*	u	u
CCOC(=O)c1c(-c2ccc(OC)cc2)csc1/N=C/C1=C(O)CCCC1=O	2%	u	u	-6	-11	0%	-2%
O=C(Nc1cnn(Cc2ccc(Cl)c(Cl)c2)c1)c1nc2ncccn2n1	i	-13%	5.4µM*	25	-12	2.7µM*	5.4µM*
CCN(CC)C(=O)c1ccc(NC(=O)c2ccc(-n3cncn3)c([N+](=O)[O-])c2)cc1	2%	5%	-8%	6	-7	x	x
O=C(CSc1ccccc1)Nc1ccc(S(=O)(=O)Nc2ncccn2)cc1	-1%	-4%	u	-3	-17	u	-13%
COc1ccc(OC)c(NC(=O)c2cc(-c3cc(C)ccc3O)n[nH]2)c1	-10%	u	u	1	2	-19%	u
C=C1[C@@H](C)C2[C@H](Cc3ccccc3)NC(=O)[C@]23[C@H](OC(C)=O)/C=C/[C@@](C)(O)C(=O)[C@@H](C)C/C=C/[C@H]3[C@@H]1O (stereo partly specified)	x	x	x	-3	x	x	x
O=C(O)c1ccc(NCc2cccc(Br)c2)cc1	-4%	-7%	21µM*	-2	-7	12µM*	24µM*
CCN(CC)c1ccc2nc3ccccc3[n+](CC)c2c1	u	-4%	15µM*	-55*	u	-17%	u
NS(=O)(=O)c1cccc(NC(=O)Cc2ccc(Cl)c(Cl)c2)c1	-3%	-3%	6µM*	1	1	3µM*	11µM*
Oc1ccccc1-c1ccccc1	x	x	x	-5	x	x	x
COc1ccc(/C=N\NC(=O)C2COc3ccccc3O2)cc1O (stereo unspecified)	i	3%	13µM*	-4	-6	8.5µM*	12µM*
C=C(C)C(=O)Nc1cccc(C2=NOC3(C2)C[C@@H](C(N)=O)N(C(=O)c2ccc(Cl)cc2)C3)c1 (stereo partly specified)	2.2µM*	u	9.5µM*	-8	u	0.67µM*	0.95µM*
C=C(C)C(=O)Nc1cccc(C2=NOC3(C2)C[C@@H](C(N)=O)N(C(=O)C(=C)C)C3)c1 (stereo partly specified)	u	u	u	-29	-20	2.7µM*	1.7µM*
NC(=S)NNc1ccc(Cl)c(Cl)c1	i	1%	19µM*	0	-11	4.8µM*	12µM*
Cc1ccc(OCC(=O)N2CCN(CCc3ccncc3)CC2)cc1C	-7%	-7%	x	-2	x	x	x
Cc1cccc(C)c1NCc1n[nH]c(=S)n1-c1ccccc1	4%	-4%	u	-30	1	3µM*	7.6µM*
CCNC(=O)[C@H]1O[C@@H](n2cnc3c(N)ncnc32)[C@H](O)[C@@H]1O	-8%	-9%	-1%	-13	0	x	x
O=C(COc1cc(Cl)ccc1Cl)Nc1ccc(Cl)cc1C(=O)c1ccccc1	-1%	1%	x	6	x	x	x
NS(=O)(=O)c1ccc(NC(=S)N2CCN(c3cccc(Cl)c3)CC2)cc1	-9%	0%	u	-4	7	11µM*	15µM*
O=P(O)(O)c1ccccc1OCCOCCOCCOCCOc1ccccc1P(=O)(O)O	-4%	u	16%	-5	-2	x	x
NS(=O)(=O)c1ccc(CNC(=S)Nc2ccc(Cl)c(Cl)c2)cc1	-13%	1%	u	-1	-1	u	u
Cc1ccc(NC(=O)c2snnc2C)cc1Cl	i	-9%	-5%	1	4	x	x
